Shown are actives, neighbours in structure and some others; about 3.5% of the full set was active somewhere.
TEAD-YAP inh: TEAD-YAP interaction inhibition, primary screen, TEAD-YAP interaction inhibitor project, luminescence, HEK-TIYL cells; inhibition, % at 9.12 µM; AID 1259422, 2018; 640,000 compounds, 1.4% hits; TEAD-Gal4/YAP UAS-luciferase luminescence; in the data active means inhibition above about 32%;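 further: 0% = median of test compound wells and 100% = reference inhibitor wells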
GPR151 activ: activators of human GPR151, primary screen, cell-based, PathHunter beta-arrestin, luminescence | PathHunter beta-arrestin GPR151 cells | G-protein coupled receptor 151 (Homo sapiens), Q8TDV0 | AID 1508602, 2020 | activation, % at 11.2 µM | 650,000 compounds, 1% hits; in the data active means activation above about 4.9%;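 further: 0% = median of compound wells and 100% = cells with positive control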
Target sequence (Q8TDV0 whole entry, looked up): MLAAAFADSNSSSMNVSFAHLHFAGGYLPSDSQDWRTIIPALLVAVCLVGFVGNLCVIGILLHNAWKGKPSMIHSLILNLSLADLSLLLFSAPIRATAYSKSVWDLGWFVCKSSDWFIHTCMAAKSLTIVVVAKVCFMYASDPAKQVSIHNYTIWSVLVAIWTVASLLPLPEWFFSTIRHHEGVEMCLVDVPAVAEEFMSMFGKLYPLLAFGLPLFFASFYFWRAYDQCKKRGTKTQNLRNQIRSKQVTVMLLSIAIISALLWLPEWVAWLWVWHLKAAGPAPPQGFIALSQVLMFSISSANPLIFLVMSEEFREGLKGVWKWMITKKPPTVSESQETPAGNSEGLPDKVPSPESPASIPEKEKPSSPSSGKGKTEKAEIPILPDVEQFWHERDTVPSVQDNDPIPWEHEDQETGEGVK
MITF primary: MITF inhibitors, primary screen, biochemical, AlphaScreen, human. Microphthalmia-associated transcription factor (Homo sapiens), O75030. AlphaScreen MITF homodimerization, bead proximity signal. 650,000 compounds, 0.91% hits. inhibition, % at 2.6 µM; in the data active means inhibition above about 50%;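 further: 0% = vehicle wells with protein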
FBW7 act: FBW7 E3 ligase activators, primary screen, biochemical, AlphaScreen, human. normalized activity (activation), % at 26.1 µM. F-box/WD repeat-containing protein 7 (Homo sapiens), Q969H0. AlphaScreen FBW7–phospho-cyclin E peptide binding, activator screen. 650,000 compounds, 0.13% hits. AID 1259310, 2017; in the data active means normalized activity above about 1.9%;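 further: purified mutant Fbw7 with reduced substrate affinity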
An asterisk follows results filed as active; . = no result given.

SMILES	TEAD-YAP inh	GPR151 activ	MITF primary	FBW7 act
O=C(O)c1n[nH]c2c1CCCCCC2	-11	1	-7	0
CCOc1ccc(N(CC)S(=O)(=O)c2ccc3c(c2)oc(=O)n3C)cc1	48*	2	15	0
O=C(Nc1ccccc1)C(=S)NC1CCCC1	-60	2	-1	0
COc1ccc(NC(=O)c2ccc(Br)o2)cc1Cl	-52	0	11	0
COc1ccc(CCNc2nc(-c3ccc(C(=O)NC4CC4)cc3)nc3c2ncn3C2CCCCC2)cc1	51*	1	7	0
O=[N+]([O-])c1ccc2nc(-c3ccc(OC(F)F)cc3)cn2c1	45*	1	-4	0
COc1cc(SC)ccc1C(=O)Nc1nccs1	46*	-1	15	0
COc1ccccc1NC(=O)Cn1cnc2sc(C(=O)Nc3ccccc3C(F)(F)F)c(C)c2c1=O	4	-1	0	0
CCOC(=O)C1=C(O)/C(=C/c2cc(C)n(-c3cccc(Br)c3)c2C)N=C1C	-8	0	-9	0
CCOC(=O)c1ccc(NC(=O)c2sc(NC(=O)c3cc(OC)c(OC)c(OC)c3)c(C(=O)OCC)c2C)cc1	8	1	4	0
Cc1ccc2c(c1)-c1c(cnn1CC(=O)NCCN1CCN(c3ccccc3F)CC1)CO2	-4	5	-3	0
COc1cc(/C=C2\N=C(C34CC5CC(CC(C5)C3)C4)OC2=O)ccc1OC(C)=O	3	0	-17	0
CSc1ccc2nc(N3CCN(C(=O)c4c(C)cnn4C)CC3)sc2c1	44*	0	-22	0
CC(=O)Oc1ccccc1/C=C/c1nc2ccccc2c(=O)o1	59*	-9	17	0
COc1cc(Br)c(/C=C2\C(=O)N(c3ccccc3)N=C2C)cc1OC	-3	-2	13	0
CC[n+]1c(-c2ccc(C)cc2)csc1Nc1c(C)cc(C)cc1C	5	3	22	0
CCOC(=O)c1ccc(NC(=O)c2sc(N)c(C(=O)OCC)c2C)cc1	61*	2	-4	0
OCCC1CCCCN1c1ccnc2c(-c3ccccc3)cnn12 (stereo not given)	89*	0	9	0
CN(C)c1ccc(/C=N/NC(=O)c2n[nH]c3c2CCC3)cc1	35*	1	10	0
COC(=O)N1CCN(Cc2ccc3c(c2)OCO3)CC1	-8	-1	2	1
O=C1Nc2ccccc2/C1=C\c1nc2ccccc2c(=O)n1-c1cccc([N+](=O)[O-])c1	41*	3	20	0
Cc1cc(Nc2ccc(N3CCOCC3)cc2)nc(Nc2ccc(N3CCOCC3)cc2)n1	5	-2	33	0
CCOC(=O)C1CCCN(Cc2ccc(NC(C)=O)cc2)C1 (stereo not given)	3	1	21	0
Cc1cc(/C=N/NC(=O)c2cccc(N(C)C)c2)c(C)n1-c1cc(C(=O)O)cc(C(=O)O)c1	-26	-1	52*	0
Cc1nnc(NC(=O)c2ccc(F)cc2Cl)s1	-41	2	2	0
SMILES	TEAD-YAP inh	GPR151 activ	MITF primary	FBW7 act
CCOC(=O)c1ccc2nc(C)cc(Nc3cccc(O)c3)c2c1	75*	-2	-2	0
O=C(NCc1cccs1)C1CCN(C(=O)Nc2ccc(Cl)cc2)CC1	-17	0	14	2.4*
CNS(=O)(=O)Cc1ccc(Nc2nccc(-c3cccc(CS(C)(=O)=O)c3)n2)cc1	13	0	8	0
CCN(CC)CCn1c2ccccc2c2cnc(N)c(C#N)c21	81*	1	-3	0
CCOc1ccc(C(C)=O)cc1CN1CCCCC1	-4	0	0	0
Cc1nc(NCc2ccc3c(c2)OCO3)nc(N2CCCCC2)c1[N+](=O)[O-]	-1	0	20	0
C=CCOC(=O)c1[nH]c2c(c1C)C(=O)CC(c1cc(OC)c(OC)c(OC)c1)C2 (stereo not given)	43*	0	-4	0
CCC(=O)NC(c1ccco1)c1cc(Cl)c2cccnc2c1O (stereo not given)	37*	0	38	0
Nc1nnc(SCC(=O)OCC(=O)Nc2ccc(Br)cc2)s1	16	0	5	0
COc1ccc(CNC(=O)CNC(=S)N(Cc2ccc(F)cc2)C2CCCCC2)cc1	11	0	13	0
CC(=O)c1ccc(N=Nc2ccc3nonc3c2N)cc1	50*	0	13	1
Cc1ccc(-n2cc(-c3ccc(C(=O)N4CCCC4)cn3)cn2)cc1	5	0	6	1
O=C(COc1cccc2ccccc12)Nc1ccncc1	40*	0	6	0
COc1cccc(N/C(N)=N/c2nc(C)cc(C)n2)c1	53*	1	-22	0
Cn1c(=O)c2c(nc(SCc3ccccc3)n2Cc2ccc(F)cc2)n(C)c1=O	1	0	10	0
CCOC(=O)c1[nH]c2c(c1C)C(=O)CC(c1cccc(OC)c1)C2 (stereo not given)	44*	1	-3	0
CC(C)n1c(SCC(=O)c2ccc(Cl)cc2)nc2c1c(=O)[nH]c(=O)n2C	8	0	12	0
COc1ccc(C2=CC(c3cc(OC)c(OC)c(OC)c3)n3ncnc3N2)cc1 (stereo not given)	63*	0	2	0
Cc1ccc(Cc2cnc(NC(=O)CCCOc3ccc(Cl)cc3)s2)cc1	7	0	11	0
Oc1ccc(Br)cc1/C=N\Nc1nc2ccccc2[nH]1	65*	0	11	0
COc1ccc(C(=O)Nc2ncc(Cc3ccc(C)cc3)s2)cc1OC	39*	-1	10	1
CC(C)(C)c1cc(/C=C(\C#N)C(N)=S)cc(C(C)(C)C)c1O	47*	3	-2	0
COc1ccccc1C(=O)Nn1c(-c2ccc(Br)cc2)nc2ccccc2c1=O	7	0	-1	0
Cc1cccc(C2C3=C(CC(C)(C)CC3=O)Nc3c2c(=O)n(C)c(=O)n3C)c1 (stereo not given)	3	0	10	0
CCC(Sc1nc2ccccc2c(=O)n1NC(=O)c1ccc(OC)cc1)C(=O)NCc1cccnc1 (stereo not given)	79*	1	-5	0
CC(=O)c1cccc(NC(=O)C(C)N2C(=O)C3C4C=CC(C5CC45)C3C2=O)c1 (stereo not given)	7	0	12	0
COc1ccc2nc(C)cc(Nc3ccc(O)cc3)c2c1	34*	-1	2	0
Cn1c(N)c(C#N)c2nc3ccccc3nc21	-2	1	8	1
COc1cccc(S(=O)(=O)NCc2ccc(C(=O)Nc3cccnc3)cc2)c1	50*	0	12	0

Source: PubChem BioAssay (The Scripps Research Institute Molecular Screening Center)
